# Test results: PubChem BioAssay (Tox21)
# Results filed as inconclusive are left out. Entries that show only a call come without a potency. The source made the active and inactive calls. Unless noted, the call rests on the fitted dose curve; in most records, active means well fitted curve in the direction sought with a large enough effect in the repeat runs; inconclusive means weak or mixed curves; inactive means no such curve, though single readings can be large; an effect the other way counts as inactive or inconclusive.
# Experiments:
# [1] = qHTS RealTime-Glo MT Cell Viability Assay in HEK293 cells - 0 hour (AID 1224880); further: top concentration of the series differs between compounds; nearly all actives have a fitted effect of over 45% in size
# Method in brief: (§1)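 HEK293 + NanoLuc + prosubstrate, 600 cells/well; 5 h, 37 C/5% CO2; compound 23 nL in DMSO by pintool; 37 C; luminescence read at 0, 8, 16, 24, 32 and 40 h time points.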
# [2] = A CellTox Green Cytotoxicity Assay to monitor cytotoxicity in HEK293 cells - 32 hour (AID 1224881); further: nearly all actives have a fitted effect of over 40% in size
# Method in brief: (§2)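 Tox21 screen in HEK293: membrane-impermeant cyanine dye fluoresces on binding dead-cell DNA; compound pinned 5 h post-seeding, plates held at 37 C, signal read repeatedly through 40 h.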
# [3] = A CellTox Green Cytotoxicity Assay to monitor cytotoxicity in HepG2 cells - 0 hour (AID 1224882); further: nearly all actives have a fitted effect of over 35% in size
# Method in brief: (§3)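 Measurements at 0, 8, 16, 24, 32 and 40 h of treatment captured CellTox Green fluorescence in HepG2 cells that had been co-plated with reagent and preincubated 5 h at 37 C/5% CO2.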
# [4] = A CellTox Green Cytotoxicity Assay to monitor cytotoxicity in HepG2 cells - 32 hour (AID 1224883); further: nearly all actives have a fitted effect of over 50% in size
# Method in brief: as §3
# [5] = qHTS RealTime-Glo MT Cell Viability Assay in HepG2 cells - 16 hour (AID 1224885); further: nearly all actives have a fitted effect of over 50% in size
# Method in brief: (§4)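 Cell number in HepG2 cultures estimated from NanoLuc luminescence generated by metabolic reduction of a prosubstrate by living cells. The homogeneous, nonlytic format allowed repeated reads at 0, 8, 16, 24, 32 and 40 h of compound exposure.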
# [6] = qHTS RealTime-Glo MT Cell Viability Assay in HEK293 cells - 8 hour (AID 1224887); further: nearly all actives have a fitted effect of over 50% in size; further: potency means the concentration at half of the fitted maximal effect
# Method in brief: as §1
# [7] = A CellTox Green Cytotoxicity Assay to monitor cytotoxicity in HEK293 cells - 16 hour (AID 1224888); further: nearly all actives have a fitted effect of over 35% in size
# Method in brief: as §2
# [8] = qHTS RealTime-Glo MT Cell Viability Assay in HepG2 cells - 0 hour (AID 1224889); further: nearly all actives have a fitted effect of over 50% in size
# Method in brief: as §4
# [9] = A CellTox Green Cytotoxicity Assay to monitor cytotoxicity in HepG2 cells - 8 hour (AID 1224890); further: nearly all actives have a fitted effect of over 45% in size
# Method in brief: as §3
# [10] = qHTS assay to identify small molecule antagonists of the estrogen receptor alpha (ER-alpha) signaling pathway using the BG1 cell line in the presence of 0.1 nM 17-beta-estradiol - cell viability counter screen (AID 1259241); further: nearly all actives have a fitted effect of over 40% in size
# Method in brief: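 The cell line endogenously expresses full-length ER-alpha and carries four EREs driving luciferase. Cells are cultured 5 days hormone-free, treated 22 hr with compounds and 0.1 nM estradiol, then viability is read by fluorescence.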
# [11] = qHTS assay to identify small molecule antagonists of the androgen receptor (AR) signaling pathway using the MDA cell line in the presence of 0.5 nM R1881 - cell viability counter screen (AID 1259242); further: nearly all actives have a fitted effect of over 45% in size
# Method in brief: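 Concentration-response screen of compounds for toxicity in MDA-kb2 reporter cells: 16 hr at 37C with 0.5 nM R1881, endpoint live-cell protease fluorescence measured in the reporter wells.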
# [12] = target: Androgen receptor (Homo sapiens) (UniProt P10275); experiment: qHTS assay to identify small molecule antagonists of the androgen receptor (AR) signaling pathway using the MDA cell line in the presence of 0.5 nM R1881 (AID 1259243); further: nearly all actives have a fitted effect of over 50% in size
# Method in brief: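 With R1881 held at 0.5 nM (final), compound effects on MMTV-luciferase expression in MDA-kb2 cells were scored by luminescence after a 16 hr, 37C incubation.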
# [13] = target: Estrogen receptor (Homo sapiens) (UniProt P03372); experiment: qHTS assay to identify small molecule antagonists of the estrogen receptor alpha (ER-alpha) signaling pathway using the BG1 cell line in the presence of 0.1 nM 17-beta-estradiol (AID 1259244); further: nearly all actives have a fitted effect of over 50% in size; further: potency means the concentration at half of the fitted maximal effect
# Method in brief: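 Compounds were tested against 0.1 nM (final) 17beta-estradiol in VM7Luc4E2 cells, which express full-length ER-alpha and an ERE-luciferase reporter; luminescence was recorded following 22 h exposure.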
# [14] = qHTS assay to identify small molecule HDAC inhibitors (AID 1259364); further: potency means the concentration at half of the fitted maximal effect;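 further: wild-type HCT-116 cells with endogenous class I/II HDAC activity; nearly all actives have a fitted effect of over 45% in size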
# Method in brief: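 Screening used wild-type human colon HCT-116 cells incubated overnight, dosed with compounds for 2 hours, and assayed with a homogeneous luminogenic HDAC I/II reagent for 30 minutes at room temperature.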
# [15] = qHTS assay to identify small molecule HDAC inhibitors - cell viability counter screen (AID 1259365)
# Method in brief: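 Viability readout: CellTiter-Glo luminescence. Wild-type HCT-116 cells, 2hr compound treatment following overnight attachment at 37 C.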
# [16] = qHTS assay to identify small molecule agonists of the sonic hedgehog signaling (Shh) pathway - cell viability counter screen (AID 1259366); further: nearly all actives have a fitted effect of over 50% in size
# Method in brief: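 Viability measured fluorometrically (CellTiter-Fluor, 1hr, 37C) in 3T3 Gli1-Luc reporter cells after 23hr compound exposure within a 24hr incubation at 37C/5% CO2.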
# [17] = qHTS assay to identify small molecule antagonists of the sonic hedgehog signaling (Shh) pathway - cell viability counter screen (AID 1259367); further: nearly all actives have a fitted effect of over 55% in size
# Method in brief: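 Cytotoxicity was assessed in parallel with Shh reporter activity by measuring live-cell protease fluorescence (CellTiter-Fluor) in NIH/3T3 cells stably carrying Gli1-Luc, treated with compound under conditioned medium stimulation for 23 hr plus 1 hr reagent incubation.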
# [18] = qHTS RealTime-Glo MT Cell Viability Assay in HEK293 cells - 24 hour (AID 1224886); further: nearly all actives have a fitted effect of over 50% in size; further: potency means the concentration at half of the fitted maximal effect
# Method in brief: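 Homogeneous bioluminescent viability format in HEK293 cells (600 cells/well). Following 5 h at 37 C/5% CO2, 23 nL compound was pintooled; the signal was measured repeatedly during 40 h incubation.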
# [19] = qHTS assay to identify small molecule phospholipidosis (PLD) inducers (AID 1259344; active means well fitted curve in the direction sought with a large enough effect; an effect the other way counts as inactive or inconclusive)
# Method in brief: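 Cells (HepG2, 900 per well) attach for 4 h, receive LipidTOX Red and compound together, incubate 24 h at 37 C, are fixed 30 min with paraformaldehyde/Hoechst, then imaged at one site per well.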
# [20] = A CellTox Green Cytotoxicity Assay to monitor cytotoxicity in HEK293 cells - 8 hour (AID 1224884); further: nearly all actives have a fitted effect of over 35% in size
# Method in brief: as §2
# Androgen receptor (Homo sapiens), sequence (P10275 whole entry, looked up): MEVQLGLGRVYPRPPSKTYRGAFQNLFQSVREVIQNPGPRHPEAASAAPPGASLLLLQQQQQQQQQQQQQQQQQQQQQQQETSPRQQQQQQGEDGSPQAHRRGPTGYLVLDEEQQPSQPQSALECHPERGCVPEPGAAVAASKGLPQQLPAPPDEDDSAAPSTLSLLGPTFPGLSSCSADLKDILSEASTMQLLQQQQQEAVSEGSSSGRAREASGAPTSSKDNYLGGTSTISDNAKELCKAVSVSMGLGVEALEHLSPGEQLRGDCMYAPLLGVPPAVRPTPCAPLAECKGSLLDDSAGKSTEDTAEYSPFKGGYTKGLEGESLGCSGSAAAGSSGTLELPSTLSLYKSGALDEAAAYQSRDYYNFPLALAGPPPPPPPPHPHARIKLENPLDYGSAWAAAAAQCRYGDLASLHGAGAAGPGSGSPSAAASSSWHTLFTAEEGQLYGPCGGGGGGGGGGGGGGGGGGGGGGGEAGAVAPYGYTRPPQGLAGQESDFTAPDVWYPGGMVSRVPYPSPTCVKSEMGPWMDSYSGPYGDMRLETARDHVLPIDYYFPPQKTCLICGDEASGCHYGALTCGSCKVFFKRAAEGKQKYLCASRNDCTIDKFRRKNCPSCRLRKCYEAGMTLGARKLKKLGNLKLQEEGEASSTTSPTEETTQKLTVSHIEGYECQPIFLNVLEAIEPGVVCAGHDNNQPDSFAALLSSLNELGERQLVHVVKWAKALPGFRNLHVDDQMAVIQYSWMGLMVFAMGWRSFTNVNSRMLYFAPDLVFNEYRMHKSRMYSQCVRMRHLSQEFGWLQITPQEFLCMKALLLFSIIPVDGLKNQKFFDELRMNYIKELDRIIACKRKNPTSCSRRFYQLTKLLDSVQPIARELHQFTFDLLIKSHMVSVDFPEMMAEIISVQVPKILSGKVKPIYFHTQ
# Estrogen receptor (Homo sapiens), sequence (P03372 whole entry, looked up): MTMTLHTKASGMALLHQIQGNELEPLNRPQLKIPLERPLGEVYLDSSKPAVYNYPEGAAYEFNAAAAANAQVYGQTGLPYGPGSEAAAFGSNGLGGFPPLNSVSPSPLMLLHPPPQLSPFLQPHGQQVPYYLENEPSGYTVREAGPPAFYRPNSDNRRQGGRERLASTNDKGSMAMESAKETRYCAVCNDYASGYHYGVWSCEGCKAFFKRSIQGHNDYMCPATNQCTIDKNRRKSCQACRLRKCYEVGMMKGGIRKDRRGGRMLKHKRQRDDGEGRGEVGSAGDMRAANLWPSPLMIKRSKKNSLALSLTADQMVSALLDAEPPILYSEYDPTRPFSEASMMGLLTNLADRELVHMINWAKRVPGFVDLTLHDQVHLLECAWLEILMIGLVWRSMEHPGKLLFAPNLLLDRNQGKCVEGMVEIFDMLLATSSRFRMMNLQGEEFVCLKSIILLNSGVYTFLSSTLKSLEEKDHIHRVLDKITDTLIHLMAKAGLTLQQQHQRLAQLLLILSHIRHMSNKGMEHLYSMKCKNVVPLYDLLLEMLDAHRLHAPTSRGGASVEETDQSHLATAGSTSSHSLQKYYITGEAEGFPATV
SMILES,Potency [1],Potency [2],Potency [3],Potency [4],outcome [5],Potency [6],Potency [7],Potency [8],Potency [9],Potency [10],Potency [11],Potency [12],Potency [13],Potency [14],outcome [15],Potency [16],Potency [17],Potency [18],Potency [19],Potency [20]
CCC[Si](OC)(OC)OC,inactive,inactive,inactive,inactive,inactive,inactive,inactive,inactive,inactive,inactive,inactive,inactive,inactive,inactive,inactive,inactive,inactive,,,
O=[N+]([O-])c1ccc(Cl)cc1Cl,inactive,inactive,inactive,inactive,inactive,inactive,inactive,inactive,inactive,inactive,inactive,,,inactive,,inactive,inactive,inactive,,
COc1cc(CNC(=O)CCCC/C=C/C(C)C)ccc1O,inactive,inactive,inactive,inactive,inactive,2.39 µM (active),inactive,inactive,inactive,,inactive,,59.5 µM (active),inactive,inactive,,inactive,4.77 µM (active),inactive,
Oc1ccc(CCNCCCCCCNCCc2ccccc2)cc1O,inactive,inactive,inactive,,inactive,,inactive,inactive,inactive,,inactive,,,inactive,inactive,,,23.9 µM (active),inactive,inactive
C=Cc1ccc(C=C)cc1,inactive,inactive,,inactive,inactive,inactive,inactive,inactive,inactive,inactive,inactive,,inactive,inactive,inactive,inactive,inactive,inactive,,inactive
CCCCCCCCCCCCCCCCC(=O)O,inactive,inactive,,inactive,inactive,inactive,inactive,inactive,inactive,inactive,inactive,inactive,,inactive,inactive,inactive,inactive,inactive,,inactive
O=C(N[C@@H](Cc1ccccc1)[C@@H](O)C(=O)N1C[C@@H](O)[C@@H](O)C1)c1cc2cc(Cl)ccc2[nH]1,inactive,inactive,inactive,,inactive,,inactive,inactive,,inactive,inactive,,,inactive,,,,,,inactive
CCCc1ccc(OC)cc1,inactive,inactive,,inactive,inactive,inactive,inactive,inactive,inactive,inactive,inactive,inactive,inactive,inactive,inactive,inactive,inactive,inactive,,inactive
Cc1c(-c2cccnc2)c2ccccc2n1CCCCC(=O)O,inactive,inactive,,inactive,inactive,inactive,inactive,,inactive,inactive,inactive,,,inactive,inactive,inactive,inactive,inactive,,inactive
CCc1ccc(C(=O)C(C)CN2CCCCC2)cc1 (centres undefined),inactive,inactive,,inactive,inactive,inactive,inactive,,inactive,inactive,inactive,,,inactive,inactive,inactive,inactive,inactive,inactive,inactive
C=C[Si]1(C)O[Si](C)(C=C)O[Si](C)(C=C)O[Si](C)(C=C)O1 (centres undefined),inactive,inactive,inactive,,inactive,inactive,inactive,inactive,inactive,inactive,inactive,,,inactive,inactive,inactive,,,,inactive
O=C1c2ccccc2C(=O)c2c1ccc(O)c2O,inactive,inactive,,inactive,inactive,inactive,inactive,,inactive,,,,,29.8 µM (active),inactive,,inactive,inactive,inactive,inactive
Cc1c(N=C=O)cccc1N=C=O,inactive,inactive,inactive,,inactive,inactive,inactive,inactive,inactive,inactive,inactive,inactive,,inactive,inactive,inactive,inactive,inactive,,inactive
COc1ccc(/C(C)=C/C(=O)O)c(OC)c1,inactive,inactive,,inactive,inactive,inactive,inactive,inactive,inactive,inactive,inactive,,inactive,inactive,inactive,inactive,inactive,inactive,,inactive
[O-][n+]1ccc(Cl)cc1,inactive,inactive,,inactive,inactive,inactive,inactive,inactive,inactive,inactive,inactive,,,inactive,,,inactive,inactive,,inactive
CC1(C)CC(=O)CC(C)(C)N1,inactive,inactive,,inactive,inactive,inactive,inactive,inactive,inactive,inactive,inactive,,inactive,inactive,inactive,,inactive,inactive,,inactive
CC(C)CCCCCOC(=O)CS,inactive,inactive,,inactive,inactive,inactive,inactive,inactive,inactive,inactive,inactive,,inactive,inactive,inactive,inactive,inactive,inactive,,inactive
O=Cc1ccc(Cl)c([N+](=O)[O-])c1,inactive,inactive,inactive,,inactive,,inactive,inactive,inactive,inactive,inactive,,inactive,inactive,inactive,,inactive,,,inactive

SMILES,Potency [1],Potency [2],Potency [3],Potency [4],outcome [5],Potency [6],Potency [7],Potency [8],Potency [9],Potency [10],Potency [11],Potency [12],Potency [13],Potency [14],outcome [15],Potency [16],Potency [17],Potency [18],Potency [19],Potency [20]
O=C(C1CCCCC1)N1CC(=O)N2CCCc3ccccc3C2C1 (centres undefined),inactive,inactive,inactive,inactive,,inactive,inactive,inactive,inactive,inactive,inactive,inactive,,inactive,inactive,inactive,inactive,inactive,,
Clc1nc2ccccc2nc1Cl,inactive,inactive,inactive,inactive,inactive,inactive,inactive,,inactive,inactive,,,inactive,inactive,,inactive,inactive,,,
OCCc1ccncc1,inactive,inactive,,inactive,inactive,inactive,inactive,inactive,inactive,inactive,inactive,,inactive,inactive,inactive,inactive,inactive,inactive,,inactive
COc1ccc(/C=C/c2cc(OC)cc(=O)o2)cc1,inactive,inactive,inactive,inactive,inactive,,inactive,,inactive,inactive,inactive,,inactive,6.26 µM (active),inactive,,inactive,,,
c1ccc(CN(Cc2ccccc2)Cc2ccccc2)cc1,inactive,inactive,inactive,,inactive,inactive,inactive,inactive,inactive,inactive,inactive,,,inactive,,inactive,inactive,inactive,,inactive
CCCC(=O)OCCC(C)C,inactive,inactive,inactive,inactive,inactive,,inactive,inactive,,inactive,inactive,inactive,inactive,inactive,inactive,inactive,inactive,,,
OCC(O)c1ccccc1 (centres undefined),inactive,inactive,inactive,inactive,,inactive,inactive,inactive,inactive,inactive,inactive,,,inactive,inactive,inactive,inactive,inactive,,
O=C(c1ccco1)N1CCNCC1,inactive,inactive,inactive,inactive,,inactive,inactive,inactive,inactive,inactive,inactive,inactive,inactive,inactive,inactive,inactive,inactive,inactive,,
Cc1c(Nc2ncccc2C(=O)O)cccc1C(F)(F)F,inactive,inactive,inactive,inactive,inactive,inactive,inactive,inactive,inactive,inactive,inactive,,,,inactive,,inactive,,inactive,
CCn1nc(Cc2ccccc2)cc1C1CCN(C[C@H]2C[C@H](N(C)[C@@H](C(=O)O)C(C)C)C[C@@H]2c2cccc(F)c2)CC1,inactive,inactive,inactive,,inactive,,inactive,inactive,inactive,inactive,inactive,,inactive,inactive,inactive,,,,,inactive
CCN(CCCCOC(=O)c1ccc(OC)c(OC)c1)C(C)Cc1ccc(OC)cc1 (centres undefined),inactive,inactive,inactive,,inactive,,inactive,inactive,inactive,inactive,inactive,,inactive,inactive,inactive,inactive,inactive,,inactive,inactive
O=C(O)c1ccccc1[N+](=O)[O-],inactive,inactive,,inactive,inactive,inactive,inactive,,inactive,inactive,inactive,,,inactive,inactive,inactive,inactive,inactive,,inactive
CCCCOC(=O)CC#N,inactive,inactive,,inactive,inactive,inactive,inactive,inactive,inactive,inactive,inactive,,inactive,inactive,inactive,inactive,inactive,inactive,,inactive
CC1=C(C)C(=O)C(CCCCC#CCCCC#CCO)=C(C)C1=O,inactive,inactive,inactive,inactive,,0.535 µM (active),inactive,inactive,inactive,inactive,inactive,,,inactive,inactive,inactive,inactive,0.601 µM (active),inactive,
O=C(OCCOCCOCCOC(=O)c1ccccc1)c1ccccc1,inactive,inactive,inactive,,inactive,,inactive,,inactive,inactive,inactive,,,inactive,inactive,inactive,inactive,,,
CCOC(C)OCC,inactive,inactive,inactive,inactive,inactive,inactive,,,inactive,inactive,inactive,,,inactive,inactive,inactive,inactive,,inactive,
Cc1ccc(NC(=O)c2ccc(CN3CCN(C)CC3)cc2)cc1Nc1nccc(-c2cccnc2)n1,inactive,inactive,inactive,,,,inactive,inactive,inactive,,inactive,,,inactive,,,,21.3 µM (active),,inactive
